HIF act – HIF pathway transcriptional activation; activation, % at 7.5 µM (by protocol); 0.32% of 300,000 active; AID 1910; U2OS HRE-luciferase reporter, luminescence; normalized: DMSO 0%, desferrioxamine 100%;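 active means mean activation of at least 10% of the iron chelator positive control signal, with at least half of replicates also reaching 10%; inconclusive means mean and replicate majority disagree about reaching 10%; inactive means mean and most replicates under 10%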
ALR H2O2 inh – inhibitors of human sulfhydryl oxidase ALR. inhibition, % (no concentration beside the values). P55789. 3.8% of 290,000 active. purified ALR, DTT oxidation, H2O2 HRP-luminol luminescence;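 active means mean replicate inhibition above about 79%, with every replicate also reaching it, limit read from the data; inconclusive means only one of the two criteria met; inactive means mean below limit and not every replicate reaching it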
Mot1-301 SUMO – inhibitors of SUMOylation pathway: yeast Mot1-301 growth rescue; S. cerevisiae Mot1-301 growth rescue, ATP luminescence, 38.5C; percent above DMSO median, 100 means doubled; growth rescue, % at 18.8 µM; 1% of 320,000 active; AID 2716;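 active means every valid replicate shows activation above 250% relative to neutral control wells; inactive means the rest, any valid replicate at or below 250%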
PfM18AAP inh-1 – blocks P. falciparum M18 aspartyl aminopeptidase | recombinant PfM18AAP, H-Glu-NHMec fluorogenic cleavage | inhibition, % at 7.35 µM | 1.2% of 290,000 active;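 active means inhibition above the campaign mean inhibition over all tested compounds plus 3 SD, cut at about 28% in these data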
PfM18AAP inh-2 – confirmation of Plasmodium falciparum M18 aspartyl aminopeptidase inhibitors. shares compounds with PfM18AAP inh-1. recombinant PfM18AAP, H-Glu-NHMec fluorogenic cleavage. inhibition, % at 7.35 µM. 28% of 2,400 active. AID 2170;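 active means mean inhibition over replicate wells above the hit cutoff set for the earlier primary screen, cut at about 29% in these data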
CTSL1 confirm – counter-screen for PFM18AAP inhibitors: confirmation of human cathepsin L inhibitors. purified cathepsin L1, Z-Leu-Arg-MCA fluorescence. 2,400 tested, under 10 active. inhibition, % at 5.96 µM. shares compounds with PfM18AAP inh-1;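 active means average inhibition across replicates above the hit cutoff set in the earlier primary screen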
Target sequence (P07711 whole entry, looked up): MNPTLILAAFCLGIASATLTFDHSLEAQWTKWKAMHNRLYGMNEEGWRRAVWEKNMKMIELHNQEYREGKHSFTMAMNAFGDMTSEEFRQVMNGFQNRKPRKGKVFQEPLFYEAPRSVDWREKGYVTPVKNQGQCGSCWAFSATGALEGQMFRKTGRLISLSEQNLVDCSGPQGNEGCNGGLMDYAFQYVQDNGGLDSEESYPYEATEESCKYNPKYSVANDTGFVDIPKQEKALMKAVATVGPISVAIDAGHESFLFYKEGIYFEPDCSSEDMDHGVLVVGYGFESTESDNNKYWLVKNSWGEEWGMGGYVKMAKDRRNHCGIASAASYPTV
Hits are given with their value; n = inactive; u = inconclusive; x = not tested or not shown. This is a sample that favours compounds with a hit; in the whole collection about 5.3% have one here.

SMILES | HIF act | ALR H2O2 inh | Mot1-301 SUMO | PfM18AAP inh-1 | PfM18AAP inh-2 | CTSL1 confirm
O=C(CSc1nnc(-c2cccc(F)c2)o1)Nc1nncs1 | n | n | n | 50 | n | n
CC(/C=N/n1cnnc1)=C\c1ccco1 | n | x | n | 55.1 | n | n
Cc1ccccc1NC(=S)c1ccc2ccccc2n1 | n | n | n | 41.0 | n | n
COc1cccc(-c2cc(C(=O)Nn3cnnc3)c3ccccc3n2)c1 | n | n | n | 63.5 | 62.3 | n
NNc1ccc2nncn2n1 | n | n | n | 40 | 39 | n
CCN(CC)c1ccc(S(=O)(=O)N2CCCCC2)cc1NC(=O)C1CCC1 | n | n | n | x | x | x
Cc1ccc2nc(-c3ccco3)c(Nc3ccccc3)n2c1 | n | n | n | n | x | x
O=c1[nH]c2ccc(S(=O)(=O)Nc3ccccc3O)cc2[nH]1 | n | 93 | n | 50 | 47 | n
O=C(NC1CCCC1)c1sc(=S)n2c1[nH]c(=O)c1ccccc12 | n | n | n | n | x | x
CC1=CC(C)(C)N(C(=O)CSc2nnc(C)s2)c2ccc(C)cc21 | n | n | n | n | x | x
COc1cc(O)c(NC(C)=O)c2nonc12 | n | n | n | 33.0 | n | n
O=C(NNc1nc2ccccc2s1)c1ccc(F)cc1 | x | x | n | 32.4 | n | n
CC(C)Cc1nnc(NC(=O)CSc2ncn[nH]2)s1 | n | n | n | 38.0 | 40.0 | n
Cc1ccc(C)c(S(=O)(=O)NNC(=O)c2sc(NS(=O)(=O)c3ccccc3)nc2C)c1 | n | n | n | 36.1 | n | n
COC(=O)c1cc([N+](=O)[O-])c(-n2cncn2)c([N+](=O)[O-])c1 | n | x | x | 83 | 44 | n
CCOC(=O)c1sc(=S)n(C)c1NC(=O)c1ccccc1C | n | n | n | 35 | n | n
COc1ccc(C(=O)NNC(=O)c2ccc3ccccc3c2O)cc1 | n | n | n | n | x | x
CCn1c(CCNC(=O)c2ccc(Cl)c(Cl)c2)nnc1SCCOc1ccc(OC)cc1 | n | n | n | n | x | x
CC(C)NC(=S)NNc1nc2ccccc2s1 | n | n | n | 40.8 | 34.4 | n
CC1=C(C(=O)OCc2ccccc2)C(c2ccc(Cl)cc2)NC(=O)N1CCCC(=O)O (stereo not given) | n | n | n | n | x | x
C=CCSC1=N/C(=C\c2cc(OCC)c(OC(C)=O)c([N+](=O)[O-])c2)C(=O)S1 | n | 98 | n | 38 | n | n
O=C(Nn1cnnc1)c1cc(-c2ccccn2)nc2ccccc12 | n | n | x | 50.5 | 47.5 | n
Cc1nc2ccccn2c1C(=O)NNC(=O)Nc1cccc(C(F)(F)F)c1 | n | n | n | 64.3 | 33.4 | n
Cc1ccc(OCC(=O)N2CCCCC2C)c([N+](=O)[O-])n1 (stereo not given) | x | x | n | x | x | x
O=C(O)CSc1ncn[nH]1 | n | n | n | 85.9 | 98.0 | n
SMILES | HIF act | ALR H2O2 inh | Mot1-301 SUMO | PfM18AAP inh-1 | PfM18AAP inh-2 | CTSL1 confirm
COC(=O)c1ccc(COc2ccc(C=O)cc2)o1 | n | n | n | n | x | x
O=C(CSc1ccc(Cl)cc1)N/N=C/c1ccc([N+](=O)[O-])o1 | n | x | n | n | x | x
COc1ccc(OC)c(NC(=O)c2ccc(OC3CSC3)cc2)c1 | n | n | n | n | x | x
Cc1oc2c(O)c(O)ccc2c(=O)c1-c1ccc(Cl)cc1 | n | 98.9 | n | 43.9 | n | n
CC(C)S(=O)(=O)C1=NSC2=NC(=O)/C(=C\c3ccc(-c4ccccc4)o3)C(=N)N21 | n | n | n | n | x | x
O=C(CSc1nc2[nH]ncc2c(=O)n1-c1ccccc1)NCc1cccs1 | n | n | n | 57 | 39 | n
O=C(CCS(=O)(=O)c1ccccc1)NCCS(=O)(=O)c1ccccc1 | n | n | n | n | x | x
COCCn1c(=S)[nH]c2ccc(N(C)C)cc2c1=O | n | 97.5 | n | 40.1 | n | n
CC(C)(C)N=Cc1c(O)ccc2oc3c(c12)CCCC3 | n | n | n | 33 | n | n
Cc1sc2nc(SCc3ccccc3)n(Cc3ccco3)c(=O)c2c1C | n | n | n | n | x | x
Cc1ccc(C(=O)NC2CCCC2)s1 | n | n | n | n | x | x
Cc1ccc2nc3c(c(Nc4ccc(O)cc4)c2c1)CCC3 | n | u | n | 33 | n | n
Cc1[nH]c2ccccc2c1SCC(=O)O | n | n | n | n | x | x
O=C(NNC(=O)c1ccc2ccccc2c1O)NC1CCCCC1 | n | n | n | 48.8 | n | n
O=C(COC(=O)c1ccc(Cl)nc1)NCCNC(=O)COC(=O)c1ccc(Cl)nc1 | n | n | n | x | x | x

Bioassay records as filed in PubChem.
